# Values joined by “and” are separate entries in the source; they are usually repeats but may differ in a detail not shown here. Equal entries are not always repeated. Active and inactive are the calls of the source. The call rests on the fitted dose curve.
# Biological target: Glucocorticoid receptor (Homo sapiens) (UniProt P04150)
# Test: GR-EFC Redistribution (AID 451)
# Settings: CHO-K1 GR-EFC translocation, beta-gal luminescence, 2 h
# Procedure, shortened: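 CHO-K1 cells stably expressing nuclear-localized β-gal enzyme acceptor and GR fused C-terminally to the enzyme donor fragment; ligand-driven nuclear translocation restores β-gal by complementation. Compounds titrated up to 46 uM final, 2 h at 37 °C; luminescence read.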
# Potency means the concentration at half of the fitted maximal effect.
# Glucocorticoid receptor (Homo sapiens), sequence (P04150 whole entry, looked up): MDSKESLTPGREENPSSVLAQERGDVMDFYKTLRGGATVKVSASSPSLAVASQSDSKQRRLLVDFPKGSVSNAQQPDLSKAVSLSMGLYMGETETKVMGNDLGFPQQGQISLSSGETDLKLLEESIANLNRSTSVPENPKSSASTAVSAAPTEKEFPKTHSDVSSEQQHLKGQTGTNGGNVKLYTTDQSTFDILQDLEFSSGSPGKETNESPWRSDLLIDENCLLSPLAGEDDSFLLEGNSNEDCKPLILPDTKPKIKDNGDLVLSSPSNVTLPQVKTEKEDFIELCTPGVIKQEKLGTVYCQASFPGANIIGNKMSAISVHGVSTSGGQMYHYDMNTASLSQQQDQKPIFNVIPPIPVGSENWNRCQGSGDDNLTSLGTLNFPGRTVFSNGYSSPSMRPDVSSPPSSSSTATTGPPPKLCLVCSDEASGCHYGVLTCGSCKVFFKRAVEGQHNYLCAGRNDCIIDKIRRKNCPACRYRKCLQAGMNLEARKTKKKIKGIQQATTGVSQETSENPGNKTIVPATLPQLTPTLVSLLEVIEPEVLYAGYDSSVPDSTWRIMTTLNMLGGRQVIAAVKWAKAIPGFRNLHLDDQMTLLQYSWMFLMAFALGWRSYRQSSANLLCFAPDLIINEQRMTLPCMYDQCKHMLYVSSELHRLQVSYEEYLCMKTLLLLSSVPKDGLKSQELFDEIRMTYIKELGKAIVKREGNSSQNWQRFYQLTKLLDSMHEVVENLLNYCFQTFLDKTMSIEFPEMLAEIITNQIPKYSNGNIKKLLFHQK
row,SMILES,Potency
1,Nc1ccc(O)c(C(=O)O)c1,> 20.6 µM (inactive)
2,CN1CCc2ccccc2Cc2[nH]c3ccccc3c2CC1,> 46 µM (inactive)
3,c1cnc2c(c1)ccc1cccnc12,> 46 µM (inactive) and > 9.22 µM (inactive)
4,Cc1ccc(O)c(N=Nc2ccccc2)n1,> 46 µM (inactive)
5,O=C(Nc1ccccc1)c1cc([N+](=O)[O-])ccc1Cl,> 46 µM (inactive)
6,N#C/C(=C\c1ccc(O)c(O)c1)C(=O)c1ccc(O)c(O)c1,> 46 µM (inactive)
7,COC(=O)c1c(C)[nH]c(C)c1C(=O)c1ccccc1Cc1ccccc1,> 46 µM (inactive)
8,O=C(O)c1cc([N+](=O)[O-])ccc1NCCCc1ccccc1,> 46 µM (inactive)
9,N#C/C(=C\c1ccc(O)c(O)c1)C(=O)NCc1ccccc1,> 46 µM (inactive)
10,CN1CCc2cc(NC(=O)Nc3cccnc3)ccc21,> 46 µM (inactive)
11,NCCNC(=O)c1ncsc1-c1cccc(F)c1,> 46 µM (inactive)
12,CCCSc1ccc2nc(NC(=O)OC)[nH]c2c1,> 20.6 µM (inactive)
13,CC(C)(C=O)Cc1cc(C(C)(C)C)c(O)c(C(C)(C)C)c1,> 46 µM (inactive)
14,O=c1[nH]c2cc(C(F)(F)F)ccc2n1-c1cc(C(F)(F)F)ccc1O,> 46 µM (inactive)
15,Nc1cc(-c2ccncc2)c[nH]c1=O,> 20.6 µM (inactive)
16,C[N+]1(C)CCC(OC(=O)C(c2ccccc2)c2ccccc2)CC1,> 46 µM (inactive)

row,SMILES,Potency
1,O=C(O)Cc1ccc(-c2ccccc2)cc1,> 20.6 µM (inactive)
2,CC(=O)SCC[N+](C)(C)C,> 46 µM (inactive)
3,NC[C@@H]1O[C@H](C23CC4CC(CC(C4)C2)C3)Cc2c1ccc(O)c2O,> 46 µM (inactive)
4,O=C(O)c1ccccc1Nc1cccc(C(F)(F)F)c1,> 20.6 µM (inactive)
5,CN=c1nc(-c2ccccc2)n(-c2ccccc2)s1,> 46 µM (inactive)
6,C[N+](C)(CCCCCC[N+](C)(C)CCCN1C(=O)c2cccc3cccc(c23)C1=O)CCCN1C(=O)c2cccc3cccc(c23)C1=O,> 46 µM (inactive)
7,CN(C)C(N)=NCCC[C@H](N)C(=O)O,> 46 µM (inactive)
8,Cc1cc(NC(=O)Nc2ccc3c(ccn3C)c2)sn1,> 46 µM (inactive)
9,N[C@@H](CC(=O)O)C(=O)O,> 46 µM (inactive)
10,N[C@H](CCCP(=O)(O)O)C(=O)O,> 46 µM (inactive)
11,Oc1cc2c(cc1O)CN(C(=S)NCCc1ccc(Cl)cc1)CCC2,> 46 µM (inactive)
12,NCCCS(=O)(=O)O,> 46 µM (inactive)
13,Cc1c(N)c(=O)n(-c2ccccc2)n1C,> 20.6 µM (inactive)
14,Fc1ccc(C(OCCCc2cnc[nH]2)c2ccc(F)cc2)cc1,> 46 µM (inactive)
15,NC(=O)C(=O)O,> 46 µM (inactive)
16,COc1cc2c(CCNC(C)=O)c[nH]c2cc1Cl,> 46 µM (inactive)
